Data reported in PubChem BioAssay AID624330 (Southern Research Specialized Biocontainment Screening …, 2012).
Among all 340,000 compounds or so, about 2,100 (0.62%) were called active.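 Rule for the calls: active = first-screen hits whose inhibition reached a set limit at any dose in the follow-up dose series; inconclusive = inhibition above the set first-screen limit but never retested; inactive = the rest.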 The list is a sample of the results. Potency and affinity values are given separately.

These compounds were tested against Rac GTPase-activating protein 1 (Homo sapiens) (UniProt Q9H0H5) (assay: blockers of MgcRacGAP-driven Rac1 GTP hydrolysis – biochemical, ADP Hunter fluorescence, primary and confirmatory, confirmation (AID 624330;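 note: fluorescence reports GDP produced by GAP-driven GTP hydrolysis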)). Conditions: MgcRacGAP-stimulated Rac1 GTP hydrolysis, at 30 µM, stronger effect = higher value, GST-tagged Rac1 F28L mutant substrate.
Sequence of Rac GTPase-activating protein 1 (Homo sapiens) (Q9H0H5 whole entry, looked up): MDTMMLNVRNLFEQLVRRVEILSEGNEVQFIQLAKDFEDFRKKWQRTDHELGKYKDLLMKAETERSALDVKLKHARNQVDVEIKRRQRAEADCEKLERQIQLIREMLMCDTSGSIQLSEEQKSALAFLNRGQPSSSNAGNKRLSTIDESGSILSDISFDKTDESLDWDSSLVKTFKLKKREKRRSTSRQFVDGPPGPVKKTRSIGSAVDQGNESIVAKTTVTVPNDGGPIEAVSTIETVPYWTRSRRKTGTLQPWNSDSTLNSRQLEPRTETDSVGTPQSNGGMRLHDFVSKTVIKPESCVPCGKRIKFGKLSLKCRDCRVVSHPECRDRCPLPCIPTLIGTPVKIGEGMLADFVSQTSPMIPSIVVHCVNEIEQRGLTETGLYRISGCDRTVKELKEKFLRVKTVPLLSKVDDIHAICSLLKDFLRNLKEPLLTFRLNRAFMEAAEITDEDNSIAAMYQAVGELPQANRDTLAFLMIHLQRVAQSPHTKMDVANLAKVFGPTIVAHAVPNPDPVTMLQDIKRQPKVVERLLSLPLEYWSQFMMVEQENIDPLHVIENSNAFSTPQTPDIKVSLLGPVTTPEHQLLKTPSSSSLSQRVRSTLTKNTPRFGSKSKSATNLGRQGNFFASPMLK

inhibition, inactive:
O=C1CN(C(=O)CNCc2ccc(Cl)cc2)c2ccccc2N1 31.7%
CCCC(C(=O)Nc1ccc(S(=O)(=O)N2CCOCC2)cc1)c1ccccc1 (stereo not given) 4.26%
Cc1nn(C)c(C)c1NC(=O)CN1CCC(O)(c2ccc3c(c2)OCO3)CC1 2.97%
COc1ccccc1NC(=O)c1ccc2c(c1)CCN2S(C)(=O)=O 6.1%
CC(C)NC(=S)N/N=C1\CCCc2ccccc21 3.57%
Nc1nc(NC(=O)c2ccc(F)cc2)ns1 7.21%
Nc1nc(N)c2cc(CNc3ccc(Cl)c(Cl)c3)ccc2n1 14.7%
Cc1nc2ccc(N)cc2c(=O)n1Cc1ccc(Cl)cc1 4.23%
Cc1c(C(C)C[C@H](C)O)oc(=O)c2c1Oc1c(C)c(C(C)C[C@H](C)O)oc(=O)c1C2 (stereo not given in full) 7.75%
C(=N\N1CCN(Cc2ccccc2)CC1)/c1ccccc1 8.38%
CCOc1ccccc1/C=N/N1CCN(Cc2ccccc2)CC1 -6.47%
CCN(CC)c1ccc(/C=N/N2CCN(c3ccccn3)CC2)cc1 13.5%
CN1CCN(/N=C/c2ccc(N(c3ccccc3)c3ccccc3)cc2)CC1 15.3%
CCN(CC)c1ccc(/C=N\N2CCN(Cc3ccc(C)cc3)CC2)cc1 20.7%
CCN(CC)c1ccc(C=NN2CCCCCC2)cc1 -1.67%
CN1CCN(/N=C/c2ccc(N(C)c3ccccc3)cc2)CC1 27.2%
CCOc1ccc(/C=N/N2CCN(Cc3ccccc3)CC2)cc1 -1.17%
COc1cccc(-c2nn(C)c3sc(C(=O)NCc4ccc(C)cc4)cc23)c1 5.17%
CCOC(=O)c1[nH]c(C)c(C(=O)OCC(=O)NCc2ccc(OC)c(OC)c2)c1C 1.24%
Cn1ncc2c(NCc3ccccc3)nc(NCCCO)nc21 8.06%
CC(C)CC(NC(=O)OC(C)(C)C)c1cn([C@@H](Cc2cc3ccccc3[nH]2)C(=O)N2CCN(C(=O)OC(C)(C)C)CC2)nn1 (stereo not given in full) 9.06%
COC(=O)c1c(C)[nH]c(C(=O)OC(C)C(=O)N2CCOCC2)c1C (stereo not given) 13.4%
O=C(COC(=O)CC12CC3CC(CC(C3)C1)C2)Nc1ncc(Cl)cc1Cl 3.82%
COc1ccc(C(=O)OCC(=O)N2CCN(C(=O)c3ccco3)CC2)cc1OC 0.19%
COc1ccc2c(c1)C(c1ccc(C)o1)=NNC(c1ccccc1)=N2 2.46%
CCC1=NN(C(=O)Cc2ccccc2)C(O)(c2ccncc2)C1 (stereo not given) 5.64%
CCN(CC)c1ccc(/C=N/N2CCN(Cc3ccc(C)cc3)CC2)c(O)c1 15.3%
CCN(CC)c1ccc(/C=N/N2CCN(Cc3ccccc3)CC2)c(O)c1 25.7%
CCN(CC)c1ccc(/C=N/N2CCN(c3ccccc3OC)CC2)cc1 13%
CCN(Cc1ccccc1)c1ccc(/C=N/NC(=O)c2cccc(S(=O)(=O)N3CCOCC3)c2)cc1 9.77%
Cc1c(N(CC(=O)O)S(=O)(=O)c2ccccc2)c(=O)n(-c2ccccc2)n1C 11.2%
O=C(c1ccc(NS(=O)(=O)c2cccc3cccnc23)cc1)N1CCCCC1 -16.1%
CCOc1ccc(NC(=O)CN(C)C(=O)c2ccc(C)c(S(=O)(=O)N3CCCCC3)c2)cc1OCC 6.08%
O=[N+]([O-])c1ccc2[nH]c(O)c(N=NC(=S)NCC3CCCO3)c2c1 (stereo not given) 9.66%
COc1cccc(NC(=O)C(=O)NCC2CCCN2S(=O)(=O)c2ccccc2)c1 (stereo not given) 3.83%
CCc1ccccc1-n1nnnc1-c1cnccc1C(F)(F)F 4.03%
O=S(=O)(Cc1c(F)cccc1Cl)c1ncn[nH]1 5.34%
CN(C)c1ccc(CNn2cnnc2SCC(=O)NC(C)(C)C)cc1 14.5%
Cc1[nH]n(-c2cccc(Cl)c2)c(=O)c1-c1ccccc1 30.6%
Cc1[nH]n(-c2ccccc2)c(=O)c1-c1ccc(Cl)cc1 8.45%
COc1ccc([N+](=O)[O-])cc1N(CC(=O)N1CCN(Cc2ccccc2)CC1)S(C)(=O)=O 6.86%
COc1ccc(OC)c(NC(=O)COC(=O)CCCN2C(=O)c3ccccc3C2=O)c1 3.2%
C[C@@H]1COC(=O)CCC/C=C\C[C@@H](CC(=O)N(CCO)Cc2ccccc2)C(=O)N1 4.52%
COc1ccc(-c2cc3ccccc3n2CC(O)CN2CCC(C)CC2)cc1 (stereo not given) 9.85%
COc1ccc(-c2cc3ccccc3n2CC(O)CN2CCOCC2)cc1 (stereo not given) 4.64%
COc1ccc(C(=O)N/C(=C\c2ccc(-c3cccc([N+](=O)[O-])c3)o2)C(=O)NCCCN2CCOCC2)cc1 -23.2%
Cc1cccc(C)c1NC(=O)Cn1nnc(-c2ccc(N3CCOCC3)cc2)n1 3.65%
Cc1nc(N2CCN(c3ccccc3F)CC2)[nH]c(=O)c1C 6.5%
Cc1c(C(=O)N(Cc2ccncc2)CC2CCCO2)oc2c(F)cccc12 (stereo not given) 5.69%
COc1cc(C=O)ccc1OC(=O)c1ccncc1 14.9%
COc1cc(C=O)ccc1OC(=O)c1cccnc1 7.23%
COc1cc(/C=N/NC(=O)c2ccncc2)ccc1OC(=O)c1cc(OC)c(OC)c(OC)c1 16.1%
COc1cc(/C=N/n2cnnc2)ccc1OC(=O)c1ccco1 16.6%
COc1cc(CC(=O)OCc2cccc([N+](=O)[O-])c2)cc(OC)c1OC 2.78%
CCCCCC(=O)Nc1ccc(N2CCN(C(=O)CCC)CC2)cc1 -1.29%
CCOC(=O)C1(Cc2cccc(OC)c2)CCN(CC(O)CO)CC1 (stereo not given) -0.09%
CCOc1ccc(-c2nc3c(s2)CCc2onc(-c4ccc(OC)cc4)c2-3)cc1 1.06%
O=S(=O)(c1ccccc1Cl)N1CCCC1c1nc(-c2cccc(Cl)c2)no1 (stereo not given) 2.74%
C[C@@H](C(=O)OCC(=O)NCCc1ccc(S(N)(=O)=O)cc1)N1C(=O)C2CCCCC2C1=O (stereo not given in full) -3.1%
CCCn1c(=S)[nH]c2cc(Cl)ccc21 9.71%
COc1ccc2c(c1)-c1c(sn(-c3ccccc3)c1=S)C(C)(C)N2 18.2%
COc1ccc(-n2sc3c(c2=S)-c2cc(OC)ccc2NC3(C)C)cc1 -3.29%
Cc1ccc(CNc2nc3ccccc3n2C)cc1 13.6%
CC(C)NC(=O)Nc1ccc2c(c1)C(=O)N([C@H](C)CO)C[C@H](C)[C@@H](CN(C)C(=O)Nc1ccc(C(F)(F)F)cc1)O2 12.5%
Cc1ccc(C(C)C)c(OCC#CCN2CCOCC2)c1 30.8%
CCCN(CCC)CCOc1cc(C)ccc1C(C)C 18.2%
O=C(c1cc2ccccc2oc1=O)N(Cc1ccccc1F)C1CCS(=O)(=O)C1 (stereo not given) 6.33%
OCCCNCc1ccc(Cl)cc1Cl -1.18%
COc1ccc(C)cc1NC(=O)n1ncc2cc(Cl)ccc21 8.15%
COc1cc(NC(=O)n2ncc3cc(Cl)ccc32)cc(OC)c1 5.31%
COc1ccc(S(=O)(=O)Nc2cccc(SC)c2)cc1C(=O)N1CCOCC1 9.83%
Cc1ccccc1C(=O)NC(=S)Nc1ccccc1N1CCCC1 13.5%
Cc1ccc(NC2=C([N+](=O)[O-])CS(=O)(=O)C2)cc1 7.24%
O=[N+]([O-])C1=C(Nc2cccc3ccccc23)CS(=O)(=O)C1 9.69%
CC(=O)Nc1ccc(Nc2ccc([N+](=O)[O-])cn2)cc1 16.8%
O=[N+]([O-])c1ccc(Nc2ccc(F)cc2)nc1 6.73%
O=C(CSc1ncccn1)Nc1ccc(Cl)c(S(=O)(=O)N2CCOCC2)c1 7.79%
CCOC(=O)N1CCN(CC(O)COc2c(OC)cccc2OC)CC1 (stereo not given) 9.23%
Cc1cc(C(=O)CCC(=O)Nc2ccc(C(N)=O)cc2)c(C)s1 15%
O=C(NC1CCCCC1)c1csnn1 -0.31%
CS(=O)(=O)N1CCN(Cc2ccccc2C(F)(F)F)CC1 8.59%
Cc1ccccc1CN1CCN(Cc2ccccc2C(F)(F)F)CC1 25.3%
Cc1ccc(S(=O)(=O)N2CCN(Cc3ccccc3C(F)(F)F)CC2)cc1 13%
C=CCOc1ccccc1CN1CCCCCC1 13%
O=S1(=O)CCN(Cc2ccccc2C(F)(F)F)CC1 1.13%
C=CCOc1ccccc1CN1CCSCC1 14.2%
CCOC(=O)N1CCN(Cc2ccccc2F)CC1 17.8%
Fc1ccccc1CN1CCCCCCC1 10.2%
O=C1CCCC2=C1C(c1cccc(O)c1)C1=C(N2)c2ccccc2C1=O (stereo not given) -0.19%
Cc1ccc(NC(=O)C2Cc3ccccc3C(=O)O2)cc1 (stereo not given) -7.83%
O=C(CN(C(=O)CCC(=O)Nc1ccccn1)C1CCCC1)NCc1ccccc1 4.99%
CCOc1ccccc1NC(=O)c1ccc2nc[nH]c2c1 4.69%
CCN(C(=O)COC(=O)c1ccc(=O)n(Cc2ccccc2)n1)C1CCCCC1 0.9%
O=S(=O)(NCC1CCCO1)c1ccc(Br)cc1 (stereo not given) 12.2%
CCOc1ccc(CCN2C(=S)N([C@@H](CC(C)C)CN3CCCC3CN3C(=S)NC[C@@H]3Cc3ccc(O)cc3)C[C@@H]2CC(C)C)cc1 (stereo not given in full) 13.7%
